# PubChem BioAssay (Tox21)
# “And” between values parts separate entries of the source, which are not always exact repeats. Identical values can stand only once. Results filed as inconclusive are left out. A call without a number means that no potency is given here. The source made the active and inactive calls. Unless noted, calls follow the shape of the dose curve; as a rule, active = well fitted curve in the direction sought with a large enough effect in the repeat runs; inconclusive = weak or mixed curves; inactive = no such curve, though single readings can be large; an effect the other way counts as inactive or inconclusive.
# What was measured:
# [1] = qHTS assay to identify aromatase inhibitors - cell viability counter screen (AID 743084);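 also: cells stimulated with testosterone during compound exposure; nearly all actives have a fitted effect of over 55% in size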
# [2] = molecular target: Aryl hydrocarbon receptor (Homo sapiens) (UniProt P35869); test: qHTS assay to identify small molecule that activate the aryl hydrocarbon receptor (AhR) signaling pathway (AID 743085); also: nearly all actives have a fitted effect of over 15% in size; also: potency is read from the fitted curve at half-maximal effect;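 as to activation: HG2L7.5c1 human HepG2 liver cells with stably integrated DRE-driven firefly reporter; series mostly up to about 70 µM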
# How it was run: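 Luminescence read-out: ONE-Glo reagent, 30 min at room temperature, in HG2L7.5c1 HepG2 reporter cells treated 24 h at 37C. Viability was measured beforehand by CellTiter-Fluor fluorescence after 30 min at 37C.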
# [3] = qHTS assay to identify small molecule that activate the aryl hydrocarbon receptor (AhR) signaling pathway - cell viability counter screen (AID 743086);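 also: HepG2 liver cells carrying the AhR DRE luciferase reporter; series mostly up to about 70 µM; nearly all actives have a fitted effect of over 45% in size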
# How it was run: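 HepG2-AhR-luc (HG2L7.5c1) cells, 4000/well, were preincubated 5 h at 37C, exposed to compound in qHTS format for 24 hr at 37C, then given CellTiter-Fluor for 30 min; viability was read as fluorescence in the reporter wells.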
# [4] = molecular target: Peroxisome proliferator-activated receptor gamma (Homo sapiens) (UniProt P37231); test: qHTS assay to identify small molecule agonists of the peroxisome proliferator-activated receptor gamma (PPARg) signaling pathway (AID 743094; active = well fitted activation curve with a large enough effect in the signal ratio in the repeat runs, not every such curve was filed as active; the % refers to the signal ratio)
# How it was run: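 Agonism was assessed in a beta-lactamase reporter system, HEK293H cells with a stably integrated UAS-bla construct under PPARg control; the 17 h treatment at 37C preceded a 1 h room-temperature FRET substrate read.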
# [5] = molecular target: Peroxisome proliferator-activated receptor gamma (Homo sapiens) (UniProt P37231); test: qHTS assay to identify small molecule antagonists of the peroxisome proliferator-activated receptor gamma (PPARg) signaling pathway (AID 743191; calls by dose curve; also: series mostly up to about 63 µM; nearly all actives have a fitted effect of over 30% in size)
# How it was run: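 GeneBLAzer PPARg UAS-bla HEK293H cells carrying a UAS-driven beta-lactamase reporter were plated at 3000 cells/well, preincubated 5 h at 37C, then given compound for 17 h at 37C; LiveBLAzer B/G FRET substrate was read after 1 h at room temperature.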
# [6] = qHTS assay to identify small molecule antagonists of the peroxisome proliferator-activated receptor gamma (PPARg) signaling pathway - cell viability counter screen (AID 743194); also: nearly all actives have a fitted effect of over 55% in size
# How it was run: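 PPARg-UAS-bla HEK293H cells were plated, rested 5 h at 37 C, then treated with compounds plus rosiglitazone (50 nM final) for 17 h at 37 C; viability was then read by CellTiter-Glo luminescence after 30 min at room temperature.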
# [7] = qHTS assay for small molecule agonists of the antioxidant response element (ARE) signaling pathway (AID 743202; active = well fitted activation curve with a large enough effect in the signal ratio in the repeat runs, not every such curve was filed as active; the % refers to the signal ratio; also: potency is read from the fitted curve at half-maximal effect)
# How it was run: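 Following a 16 h, 37 C exposure of reporter HepG2 cells (ARE-driven beta-lactamase, 2,000 cells/well) to compounds, FRET substrate was applied for 2 h at room temperature and fluorescence intensity recorded.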
# [8] = qHTS assay for small molecule agonists of the antioxidant response element (ARE) signaling pathway - cell viability counter screen (AID 743203; calls by dose curve; also: nearly all actives have a fitted effect of over 55% in size)
# How it was run: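 ATP content via CellTiter-Glo luminescence served as the viability measure. Cells: ARE-bla HepG2, 2,000 per well. Exposure: 16 hrs, 37C/5% CO2.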
# [9] = qHTS assay for small molecule activators of the heat shock response signaling pathway - cell viability counter screen (AID 743209); also: nearly all actives have a fitted effect of over 50% in size
# How it was run: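 Compounds dissolved in DMSO were added to overnight-plated HSE-bla HeLa cells and left 5 h at 37 C. Cell viability was quantified by luminescence using CellTiter-Glo.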
# [10] = qHTS assay to identify small molecule agonists of the peroxisome proliferator-activated receptor delta (PPARd) signaling pathway - cell viability counter screen (AID 743211); also: nearly all actives have a fitted effect of over 55% in size
# How it was run: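 Read-out: CellTiter-Glo luminescence, 30 min RT, measured in the same wells as the beta-lactamase reporter. Cells: GeneBLAzer PPAR delta UAS-bla HEK293H, 3000 cells/well, compound exposure 17 h at 37C.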
# [11] = qHTS assay to identify small molecule antagonists of the peroxisome proliferator-activated receptor delta (PPARd) signaling pathway - cell viability counter screen (AID 743213); also: nearly all actives have a fitted effect of over 50% in size
# How it was run: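 Agonist-stimulated (L165041, 300 nM final) HEK293H PPARd UAS-bla cells are exposed to compounds for 17 h at 37 C, and ATP-based luminescence (CellTiter-Glo) from the same wells reports cytotoxicity.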
# [12] = qHTS assay to identify small molecule antagonists of the farnesoid-X-receptor (FXR) signaling pathway - cell viability counter screen (AID 743221; active = well fitted cell-killing curve with a large enough effect in the repeat runs, not every such curve was filed as active; also: nearly all actives have a fitted effect of over 50% in size)
# How it was run: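 HEK 293T FXR-bla cells, 5 h pre-incubation; compound + CDCA 50 uM final, 16 h, 37 C; beta-lactamase FRET read first, then CellTiter-Glo luminescence, 30 min RT.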
# [13] = molecular target: Vitamin D3 receptor (Homo sapiens) (UniProt P11473); test: qHTS assay to identify small molecule agonists of the vitamin D receptor (VDR) signaling pathway (AID 743222; calls by dose curve)
# How it was run: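 Tox21 cell reporter format: VDR-bla line, 16 h compound exposure in 5% CO2 at 37C, then fluorescence intensity after 2 h with LiveBLAzer B/G FRET substrate.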
# [14] = molecular target: Vitamin D3 receptor (Homo sapiens) (UniProt P11473); test: qHTS assay to identify small molecule antagonists of the vitamin D receptor (VDR) signaling pathway (AID 743223; active = well fitted inhibition curve with a large enough effect in the signal ratio in the repeat runs, not every such curve was filed as active; the % refers to the signal ratio)
# How it was run: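 Beta-lactamase reporter read-out: FRET substrate fluorescence after 2 h at room temperature, following 16 h exposure of VDR-bla cells to test compound plus 3 nM (final) 1alpha,25-dihydroxyvitamin D3 agonist at 37C.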
# [15] = qHTS assay for small molecule activators of the heat shock response signaling pathway (AID 743210; active = well fitted activation curve with a large enough effect in the signal ratio in the repeat runs, with a control signal flat, not every such curve was filed as active; the % refers to the signal ratio; also: series mostly up to about 63 µM)
# How it was run: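 Heat shock element–beta-lactamase HeLa reporter cells; qHTS with compounds for 5 h at 37 C; detection by FRET substrate fluorescence after 2.5 h at RT.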
# [16] = molecular target: Peroxisome proliferator-activated receptor delta (Homo sapiens) (UniProt Q03181); test: qHTS assay to identify small molecule antagonists of the peroxisome proliferator-activated receptor delta (PPARd) signaling pathway (AID 743215; active = well fitted inhibition curve with a large enough effect in the signal ratio in the repeat runs, not every such curve was filed as active; the % refers to the signal ratio; also: series mostly up to about 62 µM)
# How it was run: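 Here, a reporter line (HEK293H, beta-lactamase under a UAS) measures PPARd signaling. Compounds are tested against agonist L165041 at 300 nM final concentration over 17 h at 37 C, with fluorescence read after substrate.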
# [17] = molecular target: Bile acid receptor (Homo sapiens) (UniProt Q96RI1); test: qHTS assay to identify small molecule antagonists of the farnesoid-X-receptor (FXR) signaling pathway (AID 743217; active = well fitted inhibition curve with a large enough effect in the signal ratio in the repeat runs, not every such curve was filed as active; the % refers to the signal ratio)
# How it was run: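 Test compounds are pin-transferred onto FXR-bla HEK 293T cells, then chenodeoxycholic acid is added at 50 uM final. After 16 h at 37 °C, LiveBLAzer B/G substrate is applied for 2 h at room temperature and fluorescence read.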
# [18] = qHTS assay to identify small molecule agonists of the farnesoid-X-receptor (FXR) signaling pathway - cell viability counter screen (AID 743218); also: nearly all actives have a fitted effect of over 45% in size
# How it was run: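 Quantitative HTS counter screen measuring ATP-based viability via CellTiter-Glo luminescence in HEK 293T cells carrying a UAS-driven beta-lactamase reporter, after 16 h compound exposure at 37 C.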
# [19] = molecular target: Bile acid receptor (Homo sapiens) (UniProt Q96RI1); test: qHTS assay to identify small molecule agonists of the farnesoid-X-receptor (FXR) signaling pathway (AID 743220; active = well fitted activation curve with a large enough effect in the signal ratio in the repeat runs, not every such curve was filed as active; the % refers to the signal ratio)
# How it was run: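 FXR-UAS-bla HEK 293T cells carrying a UAS-driven beta-lactamase reporter were plated for 5 h at 37C/5% CO2, then exposed to DMSO-dissolved Tox21 10K compounds for 16 h at 37C. A LiveBLAzer B/G FRET substrate was loaded for 2 h at room temperature before fluorescence reading.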
# [20] = molecular target: Peroxisome proliferator-activated receptor delta (Homo sapiens) (UniProt Q03181); test: qHTS assay to identify small molecule agonists of the peroxisome proliferator-activated receptor delta (PPARd) signaling pathway (AID 743212; calls by dose curve)
# How it was run: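 Beta-lactamase reporter read by fluorescence (LiveBLAzer B/G FRET, 2 h, room temperature). Test agents, in DMSO, incubated at 37 C with PPARd-bla HEK293H cells.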
# Aryl hydrocarbon receptor (Homo sapiens), sequence (P35869 whole entry, looked up): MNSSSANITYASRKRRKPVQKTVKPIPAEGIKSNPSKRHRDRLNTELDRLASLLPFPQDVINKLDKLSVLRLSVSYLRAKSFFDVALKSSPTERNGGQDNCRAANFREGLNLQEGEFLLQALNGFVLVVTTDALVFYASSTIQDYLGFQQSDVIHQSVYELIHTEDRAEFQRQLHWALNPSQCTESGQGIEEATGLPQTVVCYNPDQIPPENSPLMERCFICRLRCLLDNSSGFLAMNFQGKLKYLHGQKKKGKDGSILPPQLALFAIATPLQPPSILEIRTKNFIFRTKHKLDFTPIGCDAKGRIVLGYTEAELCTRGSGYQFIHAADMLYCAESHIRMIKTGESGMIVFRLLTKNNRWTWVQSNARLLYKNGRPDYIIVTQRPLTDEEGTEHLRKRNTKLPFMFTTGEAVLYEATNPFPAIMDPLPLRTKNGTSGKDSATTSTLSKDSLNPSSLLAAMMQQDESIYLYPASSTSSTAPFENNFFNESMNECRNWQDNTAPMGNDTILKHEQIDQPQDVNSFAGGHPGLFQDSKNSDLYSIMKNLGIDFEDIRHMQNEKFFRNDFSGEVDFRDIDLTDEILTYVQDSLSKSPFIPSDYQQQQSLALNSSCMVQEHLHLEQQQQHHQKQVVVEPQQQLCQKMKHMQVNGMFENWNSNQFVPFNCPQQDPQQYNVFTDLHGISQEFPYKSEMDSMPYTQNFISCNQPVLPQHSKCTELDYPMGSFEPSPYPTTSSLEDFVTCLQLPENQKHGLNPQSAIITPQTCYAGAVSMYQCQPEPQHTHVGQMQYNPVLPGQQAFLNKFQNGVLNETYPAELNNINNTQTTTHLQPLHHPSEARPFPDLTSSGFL
# Bile acid receptor (Homo sapiens), sequence (Q96RI1 whole entry, looked up): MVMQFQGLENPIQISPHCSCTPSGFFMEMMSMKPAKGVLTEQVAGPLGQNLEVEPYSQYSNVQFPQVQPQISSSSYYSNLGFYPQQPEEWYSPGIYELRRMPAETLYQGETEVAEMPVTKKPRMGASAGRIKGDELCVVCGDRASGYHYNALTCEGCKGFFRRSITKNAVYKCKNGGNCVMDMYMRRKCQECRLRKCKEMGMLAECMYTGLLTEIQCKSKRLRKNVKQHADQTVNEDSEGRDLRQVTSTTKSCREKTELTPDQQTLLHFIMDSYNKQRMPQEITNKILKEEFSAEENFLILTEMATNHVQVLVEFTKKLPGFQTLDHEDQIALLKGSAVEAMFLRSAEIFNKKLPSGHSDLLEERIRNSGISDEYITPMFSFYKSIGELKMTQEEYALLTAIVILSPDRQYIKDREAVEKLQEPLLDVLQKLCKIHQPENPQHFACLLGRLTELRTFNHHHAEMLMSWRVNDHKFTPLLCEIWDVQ
# Peroxisome proliferator-activated receptor gamma (Homo sapiens), sequence (P37231 whole entry, looked up): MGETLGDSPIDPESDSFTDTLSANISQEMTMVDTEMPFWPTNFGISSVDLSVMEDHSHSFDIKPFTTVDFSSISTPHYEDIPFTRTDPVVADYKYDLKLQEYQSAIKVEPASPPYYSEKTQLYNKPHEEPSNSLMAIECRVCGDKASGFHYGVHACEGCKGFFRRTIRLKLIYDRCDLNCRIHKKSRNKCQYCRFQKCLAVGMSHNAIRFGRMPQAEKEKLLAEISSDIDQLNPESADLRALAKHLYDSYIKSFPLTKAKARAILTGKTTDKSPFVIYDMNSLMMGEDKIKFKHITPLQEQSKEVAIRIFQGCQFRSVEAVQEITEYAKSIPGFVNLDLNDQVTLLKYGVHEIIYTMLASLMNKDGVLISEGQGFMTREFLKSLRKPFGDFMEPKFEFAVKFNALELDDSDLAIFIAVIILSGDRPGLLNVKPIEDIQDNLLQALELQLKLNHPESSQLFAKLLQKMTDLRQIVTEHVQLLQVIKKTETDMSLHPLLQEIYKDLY
# Vitamin D3 receptor (Homo sapiens), sequence (P11473 whole entry, looked up): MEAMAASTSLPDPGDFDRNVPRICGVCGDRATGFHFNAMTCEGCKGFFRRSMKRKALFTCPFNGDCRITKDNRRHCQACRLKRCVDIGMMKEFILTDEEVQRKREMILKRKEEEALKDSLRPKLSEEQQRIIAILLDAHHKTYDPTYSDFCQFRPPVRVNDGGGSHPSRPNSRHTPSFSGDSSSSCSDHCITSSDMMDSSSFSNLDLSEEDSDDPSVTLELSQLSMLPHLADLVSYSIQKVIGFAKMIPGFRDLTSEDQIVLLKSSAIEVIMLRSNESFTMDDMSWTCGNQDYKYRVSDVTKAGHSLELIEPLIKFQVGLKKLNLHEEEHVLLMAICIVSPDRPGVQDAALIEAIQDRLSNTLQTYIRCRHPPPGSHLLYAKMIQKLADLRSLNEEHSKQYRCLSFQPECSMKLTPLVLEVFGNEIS
# Peroxisome proliferator-activated receptor delta (Homo sapiens), sequence (Q03181 whole entry, looked up): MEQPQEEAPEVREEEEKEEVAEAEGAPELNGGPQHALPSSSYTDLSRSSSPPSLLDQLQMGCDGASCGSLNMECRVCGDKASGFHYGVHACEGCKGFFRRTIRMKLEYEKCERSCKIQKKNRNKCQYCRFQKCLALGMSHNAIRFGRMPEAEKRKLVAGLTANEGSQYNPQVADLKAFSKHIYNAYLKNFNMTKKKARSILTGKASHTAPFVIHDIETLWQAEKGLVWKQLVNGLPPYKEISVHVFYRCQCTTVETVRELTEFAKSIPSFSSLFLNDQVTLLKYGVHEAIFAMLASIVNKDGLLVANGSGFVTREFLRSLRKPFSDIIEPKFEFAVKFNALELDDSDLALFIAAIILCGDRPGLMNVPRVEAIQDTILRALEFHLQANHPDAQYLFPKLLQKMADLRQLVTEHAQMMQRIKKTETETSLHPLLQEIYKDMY
Structure (SMILES),Potency [1],Potency [2],Potency [3],outcome [4],Potency [5],Potency [6],Potency [7],Potency [8],Potency [9],Potency [10],Potency [11],Potency [12],outcome [13],outcome [14],outcome [15],outcome [16],Potency [17],Potency [18],outcome [19],outcome [20]
CC[C@]12CCCN3CCc4c(n(c5ccccc45)[C@@](O)(C(=O)OC)C1)[C@@H]32,inactive,inactive,inactive,inactive,inactive,inactive,inactive,inactive,inactive,inactive,inactive,inactive,inactive,inactive,–,–,–,–,–,–
IC(I)I,inactive,inactive,inactive,inactive,inactive,inactive,inactive,inactive,inactive,inactive,inactive,inactive,–,–,inactive,inactive,inactive,inactive,inactive,–
CC1(C)OC(=O)NC1=O,inactive,inactive,inactive,inactive,inactive,inactive,inactive,inactive,inactive,inactive,inactive,inactive,inactive,inactive,–,inactive,inactive,–,inactive,inactive
CCCCCC1C(=O)CCC1CC(=O)OC (configuration not stated),inactive,inactive,inactive,inactive,inactive,inactive,inactive,inactive,inactive,inactive,inactive,inactive,inactive,inactive,–,inactive,–,inactive,–,inactive
Nc1cc(Cl)c(N)c(Cl)c1,inactive,27.1 µM (active) and 21.7 µM (active),inactive,inactive,inactive,inactive,27.3 µM (active),inactive,inactive,inactive,inactive,inactive,inactive,–,–,inactive,inactive,–,inactive,inactive
O=S1(=O)CCCO1,inactive,inactive,inactive,inactive,inactive,inactive,inactive,inactive,–,inactive,inactive,inactive,inactive,inactive,inactive,–,–,inactive,–,inactive
CC(C)[N+](C)(CCOC(=O)C1c2ccccc2Oc2ccccc21)C(C)C,inactive,inactive,inactive,inactive,inactive,inactive,inactive,inactive,inactive,inactive,inactive,–,inactive,inactive,inactive,inactive,inactive,inactive,inactive,–
c1ccc2c(c1)[nH]c1ccccc12,inactive,inactive,inactive,inactive,inactive,inactive,inactive,inactive,inactive,inactive,inactive,inactive,–,–,–,inactive,–,inactive,–,inactive
